In PubChem BioAssay AID1851 (National Center for Advancing Translational Sciences (NCATS), 2009) one finds AC50 and activity, negative = inhibition data, which are given here for 46 compounds.

The whole screen tested about 16,000 compounds, of which about 5,800 (36%) were called active. Another 23% or so got no clear call; they are omitted. This is one part of the list. A number with no mark means an inactive call. The call rests on the fitted dose curve; in most records, active means well fitted curve in the direction sought with a large enough effect; inconclusive means small, poorly fitted or top-dose-only effect, or effect the other way; inactive means no such curve, though single readings can be large or run the other way. Square brackets hold non-standard residues; d marks the D form. Peptide text beside a SMILES is read from it. * marks the point of attachment. ξ: configuration not given here. Cbz = O=C(OCc1ccccc1)*; ξA = CC(N)C(=O)O
On the % scale 0 is the no-effect control and ±100 the full control effect.

The target in this assay is Cytochrome P450 2C19 (Homo sapiens) (UniProt P33261). Kind of assay: Cytochrome panel assay with activity outcomes. The note with it: recombinant CYP, pro-luciferin dealkylation, luminescence, p450-cyp2c19; series mostly up to 57.1 µM.
Cytochrome P450 2C19 (Homo sapiens), sequence (P33261 whole entry, looked up): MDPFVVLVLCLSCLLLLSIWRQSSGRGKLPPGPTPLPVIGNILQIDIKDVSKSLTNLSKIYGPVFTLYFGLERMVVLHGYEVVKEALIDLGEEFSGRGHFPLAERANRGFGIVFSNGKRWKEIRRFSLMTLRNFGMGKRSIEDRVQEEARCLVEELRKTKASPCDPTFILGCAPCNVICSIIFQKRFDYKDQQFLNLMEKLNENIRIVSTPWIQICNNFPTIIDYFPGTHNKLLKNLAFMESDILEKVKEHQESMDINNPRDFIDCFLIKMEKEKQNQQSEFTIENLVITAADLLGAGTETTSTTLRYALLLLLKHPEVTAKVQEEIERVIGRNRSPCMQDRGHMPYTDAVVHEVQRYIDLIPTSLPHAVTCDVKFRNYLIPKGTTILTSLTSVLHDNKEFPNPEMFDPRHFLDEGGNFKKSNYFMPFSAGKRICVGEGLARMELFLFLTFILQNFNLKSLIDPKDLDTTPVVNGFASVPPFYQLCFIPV
For the compound `Cc1ccccc1-c1nc(-n2ccnc2)c2ccccc2n1`, the AC50 (usually the midpoint of the concentration-response curve, whichever way the signal moves) was 5.01 µM (active). Still for that read-out and setting: the same measure for `COCCNc1ncnc2ccc(-c3cccc(NS(C)(=O)=O)c3)cc12`: “inactive”; for `C=CCSC1=Nc2sccc2C2=NC(=O)CN12`: 7.94 µM (active). Consider `COC(=O)CNC(=O)C(C)NC(=O)CNC(=O)OCc1ccccc1` (stereo not drawn) (Cbz-Gly-[ξA]-Gly-OMe), for which the AC50 is 31.6 µM (active). For `NC(=O)C1(N2CCCCC2)CCN(C(=O)c2cccn3c(=O)c4cc(Cl)ccc4nc23)CC1`, the AC50 was 14.1 µM (active). Turning to `Nc1ncnc2c1ncn2C1CCCC1`, the AC50 result was “inactive”. `C/C(=N/O)[C@@H]1C[C@H](CC(=O)O)C1(C)C`: the activity, negative = inhibition was 23% [at 11.4 µM].

On to `Cc1cnc(CNc2ccnc(-c3ccc(N(C)C)cc3)n2)cn1`, for which the AC50 result was “inactive”.

Turning to `Clc1ccc(-c2noc(CN3CCCCC3)n2)cc1`, the AC50 is 1.58 µM (active). As to `CC(=O)OC[C@@H]1O[C@H](C/C=N\OC[C@@H](O)COCc2ccco2)C=C[C@@H]1OC(C)=O`, the activity, negative = inhibition was 14.8% [at 11.4 µM]. Consider `O=C(O)CCNc1ccccc1C(=O)O`, for which the activity, negative = inhibition was 16.3% [at 11.4 µM].

`CCCCCc1nc2c(C#N)c(-c3ccc(Cl)cc3)ccn2n1`: the AC50 is 7.94 µM (active). Regarding `COc1ccc(O[C@H]2C=C[C@@H](c3ccccc3)O[C@H]2COC(=O)CC/C(C)=N\O[C@@H](C)CN2CCCc3nc(C)c(C)cc32)cc1`, the AC50 was 3.16 µM (active). Consider `CC1(C)S[C@@H]2[C@H](NC(=O)[C@H](C(=O)O)c3ccsc3)C(=O)N2[C@H]1C(=O)O`, for which the activity, negative = inhibition was -38.5% [at 25.6 µM]. As for `CCNc1ncc2nc(C)c(=O)n(C3CC3)c2n1`, the AC50 result was “inactive”. In the case of `OCCCSCCO`, the activity, negative = inhibition is 18.7% [at 11.4 µM]. On to `Cc1ccc(N2CC(C(=O)Nc3cc(C)on3)CC2=O)cc1` (stereo unspecified), for which the AC50 is 5.62 µM (active). As to `CO/N=C(\C)CCN1CCCc2nc(C)c(C)cc21`, the activity, negative = inhibition was -7.2% [at 11.4 µM]. `Cc1cc(C)cc(-n2nnnc2SCC(=O)Nc2nc(-c3ccc(Cl)cc3)cs2)c1`: the AC50 is 3.55 µM (active). As to `Cc1nc(SCC(=O)NCCc2ccccc2)c2oc3ccccc3c2n1`, the AC50 is 0.178 µM (active).

For `c1ccc(Cc2nnc(Sc3ccccc3)c3ccccc23)cc1`, the AC50 was 5.01 µM (active). In the case of `COc1ccc(CSC2=C(C#N)C(=O)NC3(CCCCC3)S2)cc1`, the activity, negative = inhibition is -6.47% [at 11.4 µM].

`CO[C@H]1COC(=O)[C@@H](Cc2ccccc2)NC(=O)[C@@H](C)COC(=O)C/C=C\[C@@H]1C`: the activity, negative = inhibition is -5.86% [at 11.4 µM]. On the same count and under the same terms, the same measure for `CC1=NCC[N@@+]1(CCc1ccccc1)Cc1ccccc1`: 32.9% [at 11.4 µM]. With `Cn1c(=O)n2n(c1=O)[C@H]1[C@H](O)[C@H]3O[C@@H]3/C(=N/OCc3ccccc3)[C@@H]1CC2`, the activity, negative = inhibition is 50.3% [at 11.4 µM]. For `C=CC1=C(C)C2=Cc3c(C=C)c(C)c4[n]3[Sn+2][n]3c(c(C)c(CCC(=O)O)c3=CC3=NC(=C4)C(C)=C3CCC(=O)O)=CC1=N2`, the AC50 result was “inactive”. As for `Cc1cccc(N/C(N)=N/c2nc(C)cc(C)n2)c1`, the AC50 result was “inactive”. Take `CC(O)(P(=O)(O)O)P(=O)(O)O`: the activity, negative = inhibition was -13.4% [at 25.6 µM]. On to `COC(=O)CCC(NC(=O)OCc1ccccc1)C(=O)NC(CC(C)C)C(=O)OC` (stereo unspecified) (Cbz-Glu(OMe)-Leu-OMe; configuration not given here), for which the AC50 was 11.2 µM (active). Same read-out and setting: the entry for `CSCC[C@H](C=O)NC(=O)[C@H](CC(C)C)NC(=O)[C@H](CC(C)C)NC(C)=O` (Ac-Leu-Leu-[dM]-aldehyde) is “inactive”; for `OCCN(C=NC1=NN(c2cccc(C(F)(F)F)c2)CC1)CCO` it is “inactive”; for `CC(C)[C@H](NC(=O)OCc1ccccc1)C(=O)N[C@H](C=O)Cc1ccccc1` (Cbz-Val-Phe-aldehyde) it is “inactive”. Same read-out and setting: the same measure for `Cc1nc2c(O)cccc2c(=O)[nH]1`: 0.398 µM (active); for `CCOC(=O)c1c(C)nc2sc3c(=O)n(-c4ccc(C)cc4)cnc3c2c1-c1ccc(OC)cc1`: 1.26 µM (active); for `N[C@@H](C(=O)O)c1ccc(C(=O)O)cc1`: “inactive”. Still for that read-out and setting: the same measure for `CCOc1cc2[nH]c(=O)n(CCC(=O)NCc3ccc(OC)cc3)c(=O)c2cc1OCC`: “inactive”; for `COc1ccc(C(=O)NC(CO)c2nnc(SCc3ccc(Cl)c(Cl)c3)n2C)cc1` (stereo unspecified): 15.8 µM (active). Turning to `Nc1ccccc1CCCC(=O)O`, the activity, negative = inhibition was -13.9% [at 11.4 µM]. Take `COC(=O)C/C=C\[C@@H](C)[C@@H](/C=N\OC[C@@H](O)[C@H]1O[C@H]2OC(C)(C)O[C@H]2[C@@H]1O)OC`: the activity, negative = inhibition was -19.4% [at 11.4 µM]. For `COc1cccc(-c2nccc(NCc3ccc(OC)cc3OC)n2)c1`, the AC50 is 2.51 µM (active). Still for that read-out and setting: the same measure for `COc1ccc(O[C@H]2C=C[C@@H](c3ccccc3)O[C@H]2COC(=O)CC/C(C)=N\O[C@@H](C)CN2CCCCc3nc(C)c(C)cc32)cc1`: 5.01 µM (active); for `Cc1noc(C)c1-c1cc(NCc2ccccc2)ncn1`: “inactive”. Regarding `COc1cccc(-c2csc(N3CCN(C(=S)Nc4ccccc4)CC3)n2)c1`, the AC50 is 1.78 µM (active). In the case of `CCOC(=O)c1cnc(N(C)C)nc1SC(=N)N`, the activity, negative = inhibition was 7.18% [at 11.4 µM]. For the compound `Cc1ccc(S(=O)(=O)Nc2cc(=O)[nH]c3c2CCC3)cc1`, the AC50 is 0.631 µM (active). Regarding `COc1ccc(-n2c(=O)c(-c3ccc(Cl)cc3)nc3cnc(N4CCOCC4)nc32)cc1`, the half-maximal activity concentration (AC50) was 25.1 µM (active).
